The supplement of paper PMC6555819

Key:
Assay in all cases: PBM binding z-score (relative to random genomic background probes); higher = stronger binding; sequences stand for … in GC…GCGATTGACAGCGTAGAATGAAGG
[1] = test system: RARb homodimer (NR concentration 270 nM)
Method in brief: (§1)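 Each nuclear receptor dimer, without ligand, was incubated for 1 h on custom Agilent 4×180K protein-binding microarrays. Binding was detected with antibodies against each partner (one per run), and scanned fluorescence was regression-normalized. The binding z-scores are referenced to random human genomic background probes.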

[2] = test system: RARg:RXRa (NR concentration 270 nM, RXRa partner concentration 90 nM)
Method in brief: as §1

[3] = test system: RARg homodimer (NR concentration 270 nM)
Method in brief: as §1

[4] = test system: RXRa DBDmut IVT, anti-RXR (DBD mutation: RXRa K156A/R161A, NR concentration 90 nM)
Method in brief: as §1

[5] = test system: RXRa homodimer (NR concentration 180 nM)
Method in brief: as §1

[6] = test system: THRa:RXRa (NR concentration 90 nM, RXRa partner concentration 90 nM)
Method in brief: as §1

[7] = test system: THRa homodimer (NR concentration 90 nM)
Method in brief: as §1

[8] = test system: VDR homodimer (NR concentration 270 nM)
Method in brief: as §1

Row | Sequence | PBM binding z-score [1] | PBM binding z-score [2] | PBM binding z-score [3] | PBM binding z-score [4] | PBM binding z-score [5] | PBM binding z-score [6] | PBM binding z-score [7] | PBM binding z-score [8]
1 | CTCGAAAGATCGGTTGAGGTGAGTATACGGATAA | -0.106 | -0.00103 | -0.0275 | -0.15 | 0.118 | 3.31 | 0.715 | -0.316
2 | AGTCAAAGTTCAGGACGAGGTAACCTAAAGCACG | 3.52 | 4.84 | 4.86 | 2.85 | 3.15 | 3.88 | 1.92 | 2.29
3 | GCGACTGGGGCCTCAGCAGGTTACCATAACTTAA | 0.199 | -0.489 | -0.568 | -0.479 | -0.182 | 1.19 | -0.118 | -0.622
4 | TAGCCTAGGTCATTCAGGGGCCAGTATAGAAAGC | 3.29 | 6.13 | 4.44 | 1.6 | 2.84 | 3.45 | 0.509 | 1.32
5 | GCGAGTGGGGCATCAGCAGGTTACCATAACTTAA | 0.915 | 1.05 | 0.378 | -0.215 | 0.32 | 0.958 | 0.127 | -0.291
6 | GCTGCTAGGTCAACTGATGTTCAGCTAAAGCTCG | 3.45 | 4.37 | 5.51 | 1.81 | 2.95 | 2.89 | 1.02 | 0.0528
7 | AGAATGAGGTTCCCAAAGATCAGGGAAACGCTTG | -0.864 | 0.141 | 0.123 | -0.649 | 0.474 | 0.218 | -0.623 | -0.39
8 | TAGCCTAGGTCATGCGGGCCAGTACAGTGTCGGC | 2.93 | 3.86 | 4.22 | 0.739 | 3.08 | 3.06 | 0.586 | 0.448
9 | CCTAGCAGGCCAATCTGGGTCGCTCAAGGCTTGA | 0.548 | 0.673 | -0.21 | -0.847 | 0.755 | 2.75 | -0.707 | -0.559
10 | ATCTCTAGGTAACAAGTTCAGGGAAAGAGAGGAC | 1.98 | 1.77 | 1.62 | 1.06 | 1.23 | 1.85 | 1.01 | 2.78
11 | TCTCGGAGGACACGAACGGTCAGAGCTCGACATC | 1.89 | 1.02 | 2.34 | 0.557 | 0.138 | 1.44 | 0.357 | -0.389
12 | ATCTCTATGTAACCAAGTTCAGTGAATGCCGAAC | 1.28 | 0.518 | 0.659 | 0.924 | 0.314 | 0.659 | 0.156 | 2.31
13 | ACAGACAGGTGAGTGGAGGTAACTCAGCTGGACG | 0.51 | 0.417 | 0.421 | -0.468 | 0.451 | 2.29 | -0.0738 | -0.0506
14 | CCAGACAGGTGGAAGGTAACTCAGTCTGGTACGC | 0.0116 | -0.129 | -0.15 | -0.527 | 0.236 | -0.18 | -0.144 | -0.0329
15 | CCTAGCAGGCCAATCTGGGTCACTAAAGGCTTGA | 2.01 | 0.915 | 1.17 | 0.23 | 0.402 | 3.4 | 0.446 | 0.000244
16 | CGCCAAAGTTCAAGGTAACGTAACAGAAAGCAGC | 4.05 | 5.2 | 5.94 | 4.68 | 4.57 | 2.96 | 1.28 | 3.03
17 | ATCGAAAGGTCGAGGTGTGTATAGAGAAAGGGAA | 2.82 | 4.23 | 4.18 | 0.84 | 4.06 | 2.05 | 0.277 | 0.444
18 | ATCGAAAGGGCGAAGGTGAGTATACCCACCCGAA | 1.17 | 1.63 | 1.2 | -0.634 | 1.59 | 0.3 | -0.75 | -0.263
19 | GCTTGTAGATCAAGGTTAATAAAGACTAAGCTAA | 0.0389 | 0.0476 | 0.168 | -0.167 | 0.452 | 1 | -0.489 | -0.152
20 | CGTCCAAGGTCAGCAGGTCAGTGTAAGCGACGTG | 5.08 | 6.34 | 6.61 | 2.55 | 4.93 | 4.01 | 2.46 | 2.01
21 | CCTTACGGGTCACGAGGTTATAGGACGACGAGCG | 3.83 | 6.08 | 5.52 | 1.46 | 7.19 | 3.68 | 1.02 | 1.85
22 | TGTCAAAGTTCAAAGGTATCGTAAGTATCCACAC | 3.71 | 5.75 | 6.26 | 4.47 | 6.28 | 2.56 | -0.19 | 4.53
23 | ATCGAAAGCTCGAAGGTGAGTATACCCACCCGAA | -0.378 | -0.032 | 0.202 | -1.19 | 0.158 | -0.167 | -1.04 | -0.249
24 | ATCTCTAGGTAAGACTCAGGTCAGTGAAGAACGC | 2.52 | 1.49 | 1.35 | 0.359 | 0.773 | 2.67 | 2.37 | 0.803
25 | ATATGTAGATTAAGGGTCATTCAGGTTGGTTCGC | 3.42 | 3.56 | 2.52 | 2.22 | 4.48 | 3.17 | 1.19 | 4.19
26 | CGTCCAAGGTCAAGGTCAGTTAAAGAGACTCGAA | 5.26 | 6.92 | 7.72 | 3.68 | 6.66 | 4.4 | 3.3 | 3.29

Row | Sequence | PBM binding z-score [1] | PBM binding z-score [2] | PBM binding z-score [3] | PBM binding z-score [4] | PBM binding z-score [5] | PBM binding z-score [6] | PBM binding z-score [7] | PBM binding z-score [8]
27 | ATATGTAGGTTATCGCGTCATTCAGTTTGCGCAT | 0.515 | 0.647 | 0.634 | 0.806 | 1.03 | 0.388 | 0.235 | 0.254
28 | GCAGACAGGTGAAACGCAGGTAACTCATGGTGGC | 0.0324 | 0.941 | 0.44 | -0.582 | 0.943 | 1 | -0.808 | -0.818
29 | TCTGCAAGGTCAACGATGGTCAGCTAATCTGCTA | 4.58 | 6.12 | 6.75 | 2.83 | 5.75 | 4.24 | 2.36 | 1.62
30 | TCTGCTGGGTCAGTTGGTCAGCTAACGAGCTGCC | 2.12 | 2.77 | 2.99 | 0.212 | 1.06 | 0.669 | -0.537 | -0.562
31 | AATACAGGCTCACTAGGCCAGAGTAGGTACGAAT | -0.345 | -0.402 | -0.0557 | -0.214 | -0.169 | -0.688 | -0.397 | -0.126
32 | TCTTGTATATCAACAGGAGGTTAAGAAAGATCGA | 0.861 | 0.722 | 0.592 | 0.943 | 1.25 | 1.18 | 0.039 | 0.491
33 | ATATGTAGGTTGGCTGGGGTCATTCAGACTAGGC | 3.37 | 3.5 | 2.19 | 1.81 | 5.15 | 4.72 | 3.62 | 5.57
34 | ACTAGCATGCCAAGGGTCACTCAAGATTAGTCCG | 3.83 | 3.77 | 3.69 | 0.719 | 3.91 | 2.75 | 0.299 | 1.64
35 | CGTCCACGGTCAAAGGTCAGTGAAGAGATGACGG | 4.48 | 6.76 | 6.04 | 0.983 | 7.05 | 3.11 | 0.0529 | 0.561
36 | TCATATAGGTAATACAGGTGTAAGTCGGCATCTA | -0.213 | 0.547 | 0.355 | 1.67 | 1.03 | 0.384 | 0.316 | 0.283
37 | CCTTACGGGTCACTGACAGGTTATAGCCTTTGGA | 3.15 | 5.69 | 4.21 | 2 | 4.83 | 2.9 | 0.294 | 1.14
38 | ATCGAAAGGTCGAAGGTGAGTTTACCCACCCGAA | 2.62 | 4.3 | 3.49 | 1.41 | 5.2 | 2.45 | 0.143 | 3.11
39 | TTACCAAGGTGAGCTGAGGTTGTTGATCCAACTC | 0.122 | -0.185 | 0.109 | -0.414 | -0.0103 | 3.29 | 0.439 | -0.373
40 | AGAACGAGGGCACTGAGTTGATAGCACGGGTGGC | 0.877 | 1.03 | 1.64 | 1.71 | 1.02 | 1.19 | 0.176 | 2.94
41 | ATCTGTAGGTTAAGGGTCATTCAGGTTGGTTCGC | 4.02 | 5.03 | 3.89 | 2.02 | 6.57 | 3.69 | 2.07 | 4.28
42 | GTACCAGGGTGAATAGGTCGTTGATGAGTAGGCG | 1.54 | 2.21 | 0.988 | -0.386 | 2 | 1.21 | 0.463 | 0.626
43 | CGTCCAAGGTCAGAGGGGTCAGTGAATGCCGAGT | 5.33 | 6.54 | 7.18 | 3.32 | 6.41 | 4.28 | 2.82 | 5.91
44 | TCTTGTAGATCAAGCAGGTTAAGGAAGCCTGAGT | 0.203 | 0.0317 | -0.28 | 0.415 | 0.299 | 0.262 | -0.359 | 0.166
45 | ATCTCAAGGTAAGACTCAGTTCAGTGAAGAACGC | 0.641 | 0.668 | 0.469 | 0.363 | 0.542 | 1.36 | 0.884 | 1.5
46 | AGAACGAGGGCACGCTGAGTTTATAGCAGAGTAG | 1.45 | 2.31 | 2.32 | 2.18 | 1.5 | 2.15 | -0.111 | 4.06
47 | TATACCGGGTCAAAGGCCAGAGTACGAATGTCGA | 3.15 | 4.74 | 4.08 | 1.38 | 5.91 | 3.36 | 0.712 | 1.98
48 | TCATATAGGTAAACAGGTGAATGTCCGTAAGTTA | 0.605 | 0.347 | 0.272 | 1.27 | 1.03 | 0.567 | 0.511 | 0.283
49 | TCATATAGGTAAAAGGTGGAAGTCGGTGTGGTAA | 0.589 | 0.466 | -0.0176 | 1.55 | 1.54 | 0.305 | 0.294 | 0.281
50 | TCATATAGGTAAAAGGTGAAAATCGGTGTGGTAA | 1.58 | 2.04 | 0.775 | 1.69 | 3.08 | 1.56 | 0.242 | 0.627
51 | GATACAGGGTCAGTTAGAGGCCAGAGTATGGAAA | 3.21 | 5.99 | 4.52 | 1.88 | 3.67 | 2.73 | 0.565 | 1.51
52 | AGAATGAGGTTATAAGTAGATCAGGGAAGAAAGT | 0.89 | 1.35 | 0.794 | 1.41 | 2.12 | 2.1 | 0.689 | 1.09
